Reference: PubChem BioAssay (NCATS)
Inconclusive results are not listed. Active and inactive are the calls of the source. The call rests on the fitted dose curve; in most records, active means well fitted inhibition curve with a large enough effect; inconclusive means small, poorly fitted or top-dose-only effect; inactive means no such curve, though single readings can be large or run the other way.

The molecules below were run against Rap guanine nucleotide exchange factor 4 (Homo sapiens) (UniProt Q8WZA2) (assay: Confirmatory qHTS for antagonist of cAMP-regulated guanine nucleotide exchange factor 4 (EPAC2) (AID 1645885; further: nearly all actives have a fitted effect of over 25% in size)). Conditions: EPAC2 Rap1B-BODIPY-GDP exchange fluorescence, biochemical; series mostly up to 12.7 µM; activity change, negative = inhibition: at the top concentration.
On the % scale 0 is the no-effect control and ±100 the full control effect; potency means the concentration at half of the fitted maximal effect.

Sequence of Rap guanine nucleotide exchange factor 4 (Homo sapiens) (Q8WZA2 whole entry, looked up): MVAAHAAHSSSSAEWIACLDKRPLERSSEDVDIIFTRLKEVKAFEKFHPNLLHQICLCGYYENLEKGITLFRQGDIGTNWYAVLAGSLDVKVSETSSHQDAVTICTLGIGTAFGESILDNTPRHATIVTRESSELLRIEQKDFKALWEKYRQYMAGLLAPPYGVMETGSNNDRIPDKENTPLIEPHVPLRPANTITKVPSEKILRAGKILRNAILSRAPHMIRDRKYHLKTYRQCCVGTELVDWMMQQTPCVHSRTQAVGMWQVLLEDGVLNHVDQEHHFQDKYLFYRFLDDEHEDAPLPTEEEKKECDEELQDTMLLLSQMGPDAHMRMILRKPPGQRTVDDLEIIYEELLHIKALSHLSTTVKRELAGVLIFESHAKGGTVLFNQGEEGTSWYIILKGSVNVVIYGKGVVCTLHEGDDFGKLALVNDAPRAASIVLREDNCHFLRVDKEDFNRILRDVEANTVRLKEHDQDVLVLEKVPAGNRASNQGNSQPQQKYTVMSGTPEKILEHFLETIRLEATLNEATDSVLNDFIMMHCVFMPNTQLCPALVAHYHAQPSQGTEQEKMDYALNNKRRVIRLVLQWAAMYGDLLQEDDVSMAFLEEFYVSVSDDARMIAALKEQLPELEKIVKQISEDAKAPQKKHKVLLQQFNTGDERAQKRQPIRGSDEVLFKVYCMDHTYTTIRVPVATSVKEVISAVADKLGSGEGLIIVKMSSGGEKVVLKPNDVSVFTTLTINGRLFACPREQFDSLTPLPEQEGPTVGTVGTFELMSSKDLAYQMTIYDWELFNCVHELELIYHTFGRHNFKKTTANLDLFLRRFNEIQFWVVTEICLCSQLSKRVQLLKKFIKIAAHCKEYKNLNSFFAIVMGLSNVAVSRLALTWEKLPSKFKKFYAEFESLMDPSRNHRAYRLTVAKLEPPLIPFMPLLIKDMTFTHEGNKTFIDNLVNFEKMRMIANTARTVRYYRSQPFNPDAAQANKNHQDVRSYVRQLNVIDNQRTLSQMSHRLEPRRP

Potency, active:
Cc1ccc(C)c(OC(C)C(=O)Nc2ccc(S(=O)(=O)Nc3nccs3)cc2)c1 (stereo unspecified) 33.8 µM
CSc1ccccc1C(=O)N(C)C(c1ccccc1)c1ccccc1 26.9 µM

outcome, inactive:
O=C1c2cccc3cc([N+](=O)[O-])cc(c23)C(=O)N1/N=C/c1ccc(O)cc1O
Cc1ccc(Nc2nnc(-c3ccc(C)c(S(N)(=O)=O)c3)c3ccccc23)cc1 inactive [at 12.7 µM]

Activity change, negative = inhibition, inactive:
ON=C(c1ccccc1)c1ccc2c3c(cccc13)CC2 52.2% [at 114 µM]
O=[N+]([O-])c1cc(Br)ccc1NS(=O)(=O)c1ccccc1 -27.1%
CCc1nc(Oc2cccc(F)c2)c2oc3ccccc3c2n1 -24.4%
COc1ccc(N2Cc3cccc(C(=O)Nc4ccc(C(C)C)cc4)c3C2=O)cc1 -22%
Cc1cccc(Nc2nnc(SC/C(O)=C(\C#N)c3nc4ccccc4[nH]3)s2)c1 7.89% [at 114 µM]
CN(C)c1ccc(-c2[nH][nH]c(=O)c2NC(=O)c2ccccn2)cc1 -22.1% [at 114 µM]
COc1ccc(NC(=O)c2ccco2)cc1NC(=O)C(C)Oc1ccc(Cl)cc1Cl (stereo unspecified) 7.08%
CC(=O)C(=Cc1ccc(Cl)cc1)C(=O)c1ccccc1 2.91% [at 114 µM]
C#Cc1ccc([C@@H]2C=C(C(=O)OCC=C)O[C@H](OCc3ccc(CO)cc3)C2)cc1 -19.5%
COc1cc(C2CC(=O)Oc3cc(C)c(Br)c(C)c32)cc(OC)c1OC (stereo unspecified) -40.1%
COc1ccc(C(CC(=O)c2ccc(C)cc2)C(C#N)C#N)cc1OC (stereo unspecified) 60.6% [at 114 µM]
O=C(NCc1ccccc1)C(c1ccccc1)n1c(=O)c(-c2ccco2)nc2ccccc21 (stereo unspecified) 2.72%
